Measurements reported in the supplement of paper PMC8728848.
The entries come from a sample that favours the strongest signals as a whole.

Key:
Test in all cases: glycan array binding signal (z-score within array); higher = stronger binding
Settings in all cases: glycan notation: IUPAC condensed, linker removed
[1] = target: Fuc(a1-2)Gal(b1-3)GalNAc(a1-3)[Fuc(a1-2)]Gal(b1-4)GlcNAc
Method in brief: (§1)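 Negative Z-scores can be read as non-binding. The Z-score is calculated within each array and then averaged across arrays of one protein sequence at different concentrations or buffers and across linkers. Arrays, 3228 in all, were curated from the Consortium for Functional Glycomics database and kept only where the protein sequence was available.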

[2] = target: Fuc(a1-2)Gal(b1-3)GlcNAc(b1-3)[Gal(b1-4)GlcNAc(b1-6)]Gal(b1-4)Glc
Method in brief: as §1

[3] = target: Fuc(a1-2)Gal(b1-4)GlcNAc(b1-2)[Fuc(a1-2)Gal(b1-4)GlcNAc(b1-4)]Man(a1-3)[Fuc(a1-2)Gal(b1-4)GlcNAc(b1-2)Man(a1-6)]Man(b1-4)GlcNAc(b1-4)GlcNAc
Method in brief: as §1

[4] = target: Fuc(a1-2)Gal(b1-4)GlcNAc(b1-3)GalNAc
Method in brief: as §1

[5] = target: Fuc(a1-2)Gal(b1-4)[Fuc(a1-3)]GlcNAc(b1-3)GalNAc
Method in brief: as §1

[6] = target: Fuc(a1-2)[GalNAc(a1-3)]Gal
Method in brief: as §1

[7] = target: Fuc(a1-2)[GalNAc(a1-3)]Gal(b1-3)GlcNAc
Method in brief: as §1

[8] = target: Fuc(a1-2)[GalNAc(a1-3)]Gal(b1-3)GlcNAc(b1-6)GalNAc
Method in brief: as §1

[9] = target: Fuc(a1-2)[GalNAc(a1-3)]Gal(b1-4)GlcNAc
Method in brief: as §1

[10] = target: Fuc(a1-3)[Gal3S(b1-4)]GlcNAc
Method in brief: as §1

[11] = target: Gal(a1-3)Gal(b1-4)GlcNAc(b1-3)GalNAc
Method in brief: as §1

[12] = target: Gal(b1-3)GlcNAc(b1-3)Gal(b1-4)Glc
Method in brief: as §1

Gal(b1-4)GlcNAc(b1-2)Man = target: Gal(b1-4)GlcNAc(b1-2)Man
Method in brief: as §1

[13] = target: Gal(b1-4)GlcNAc(b1-3)Gal(b1-3)GlcNAc
Method in brief: as §1

[14] = target: Gal(b1-4)GlcNAc(b1-3)Gal(b1-4)GlcNAc(b1-3)Gal(b1-4)GlcNAc(b1-2)Man(a1-3)[Gal(b1-4)GlcNAc(b1-3)Gal(b1-4)GlcNAc(b1-3)Gal(b1-4)GlcNAc(b1-2)Man(a1-6)]Man(b1-4)GlcNAc(b1-4)[Fuc(a1-6)]GlcNAc
Method in brief: as §1

[15] = target: Gal(b1-4)GlcNAc(b1-3)Gal(b1-4)GlcNAc(b1-3)Gal(b1-4)GlcNAc(b1-3)Gal(b1-4)GlcNAc(b1-3)Gal(b1-4)GlcNAc(b1-2)Man(a1-3)[Gal(b1-4)GlcNAc(b1-3)Gal(b1-4)GlcNAc(b1-3)Gal(b1-4)GlcNAc(b1-3)Gal(b1-4)GlcNAc(b1-3)Gal(b1-4)GlcNAc(b1-2)Man(a1-6)]Man(b1-4)GlcNAc(b1-4)[Fuc(a1-6)]GlcNAc
Method in brief: as §1

[16] = target: Gal(b1-4)GlcNAc(b1-3)Gal(b1-4)GlcNAc(b1-3)Gal(b1-4)GlcNAc(b1-3)Gal(b1-4)GlcNAc(b1-3)Gal(b1-4)GlcNAc(b1-2)[Gal(b1-4)GlcNAc(b1-3)Gal(b1-4)GlcNAc(b1-3)Gal(b1-4)GlcNAc(b1-3)Gal(b1-4)GlcNAc(b1-3)Gal(b1-4)GlcNAc(b1-6)]Man(a1-6)[Gal(b1-4)GlcNAc(b1-3)Gal(b1-4)GlcNAc(b1-3)Gal(b1-4)GlcNAc(b1-3)Gal(b1-4)GlcNAc(b1-3)Gal(b1-4)GlcNAc(b1-2)Man(a1-3)]Man(b1-4)GlcNAc(b1-4)[Fuc(a1-6)]GlcNAc
Method in brief: as §1

[17] = target: Gal(b1-4)GlcNAc(b1-3)GalNAc
Method in brief: as §1

[18] = target: Gal(b1-4)GlcNAc(b1-6)[Gal(b1-3)]GalNAc
Method in brief: as §1

[19] = target: Gal3S(b1-3)[Fuc(a1-4)]GlcNAc
Method in brief: as §1

Gal3S(b1-4)Glc6S = target: Gal3S(b1-4)Glc6S
Method in brief: as §1

Gal3S(b1-4)GlcNAc = target: Gal3S(b1-4)GlcNAc
Method in brief: as §1

[20] = target: Gal3S(b1-4)[Fuc(a1-3)]Glc6S
Method in brief: as §1

Gal6S(b1-4)GlcNAc6S = target: Gal6S(b1-4)GlcNAc6S
Method in brief: as §1

[21] = target: GalNAc(b1-3)Gal(a1-6)Gal(b1-4)Glc
Method in brief: as §1

B1: SspB C123 (Streptococcus gordonii), Q54186 (protein)
chain: MAHFHYSSLLAQPQINKEIKNEDGVDIDRTLVAKQSIGKFELKTEALTAGRPKTTSFVLVDPLPTGYKFDLDATKAASTGFDTTYDEASHTVTFKATDETLATYNADLTKPVETLHPTVVGRVLNDGATYTNNFTLTVNDAYGIKSNVVRVTTPGKPNDPDNPNNNYIKPTKVNKNKEGLNIDGKEVLAGSTNYYELTWDLDQYKGDKSSKEAIQNGFYYVDDYPEEALDVRPDLVKVADEKGNQVSGVSVQQYDSLEAAPKKVQDLLKKANITVKGAFQLFSADNPEEFYKQYVSTGTSLVITDPMTVKSEFGKTGGKYENKAYQIDFGNGYATEVVVNNVPKITPKKDVTVSLDPTSENLDGQTVQLYQTFNYRLIGGFIPQNHSEELEDYSFVDDYDQAGDQYTGNYKTFSSLNLTMKDGSVIKAGTDLTSQTTAETDATNGIVTVRFKEDFLQKISLDSPFQAETYLQMRRIAIGTFENTYVNTVNKVAYASAAALEHHHHHH
- glycan array binding signal (z-score) [1]: -1.8
- glycan array binding signal (z-score) [2]: -0.17
- glycan array binding signal (z-score) [3]: 2.68
- glycan array binding signal (z-score) [4]: -0.78
- glycan array binding signal (z-score) [5]: 3.99
- glycan array binding signal (z-score) [6]: -0.539
- glycan array binding signal (z-score) [7]: 0.229
- glycan array binding signal (z-score) [8]: -0.099
- glycan array binding signal (z-score) [9]: -0.406
- glycan array binding signal (z-score) [10]: 0.073
- glycan array binding signal (z-score) [11]: -0.133
- glycan array binding signal (z-score) [12]: 0.516
- glycan array binding signal (z-score) (Gal(b1-4)GlcNAc(b1-2)Man): -0.183
- glycan array binding signal (z-score) [13]: 1.37
- glycan array binding signal (z-score) [14]: 1.26
- glycan array binding signal (z-score) [15]: 0.993
- glycan array binding signal (z-score) [16]: 2.74
- glycan array binding signal (z-score) [17]: 0.085
- glycan array binding signal (z-score) [18]: 0.155
- glycan array binding signal (z-score) [19]: 0.284
- glycan array binding signal (z-score) (Gal3S(b1-4)Glc6S): 0.314
- glycan array binding signal (z-score) (Gal3S(b1-4)GlcNAc): 0.468
- glycan array binding signal (z-score) [20]: 5.71
- glycan array binding signal (z-score) (Gal6S(b1-4)GlcNAc6S): 1.05
- glycan array binding signal (z-score) [21]: -0.455
